High-throughput results from PubChem.
Only some compounds are listed: those with a hit (about 6.6% of all), similar ones and a draw of the others.
CSC inhib: blocks cancer stem cells. actives 1.1% (n = 300,000). cancer stem cell-like cells viability, luminescence. inhibition, % at 7.5 µM; in the data active = inhibition above about 75%; inconclusive = no clear call, values can overlap the other calls; tested in HMLE shEcad cells
MPTP inh: permeability transition pore inhibition. isolated mouse mitochondria, Ca2+ swelling absorbance, 30 min. inhibition, % at 10 µM. actives 1.4% (n = 360,000). AID 602449;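 active = inhibition of 50% or more, scaled per plate between neutral and stimulator controls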
Mdm2-MdmX inh: human Mdm2/MdmX binding inhibition; AID 485346; inhibition, % at 8 µM; SaOS-2 split-luciferase Mdm2/MdmX complementation, luminescence; O15151+Q00987; actives 3% (n = 330,000);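 active = inhibition of at least 50% at 8 µM in the primary screen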
NR3A LBD binder: NR3A (human) ligand-binding domain modulation; actives 2.5% (n = 340,000); AID 1259313; Tm shift relative to glycine control, % at 25 µM; NR3A LBD differential scanning fluorimetry, Tm shift; 0% = protein alone, 100% = glycine-bound protein;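 active = melting temperature shift of at least 10% of the positive control shift, at one fixed dose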
Beta cell apopt: beta cell apoptosis inhibition. INS-1E cytokine-induced death, ATP luminescence, 48 h; percent of positive-control rescue, neutral wells zero. actives 0.8% (n = 300,000). AID 435005. protection from apoptosis, % (no concentration beside the values);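 active = Every replicate reaches about 75%, or at least half do and their mean reaches it too, limit read from the data; inconclusive = At least half of replicates reach the limit but their mean does not; inactive = Under half of replicates reach the limit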;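 also: higher means more ATP so stronger rescue from cytokine killing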
Gli-Sufu antag: antagonists of Gli-Sufu signaling; Sufu-KO-LIGHT fibroblasts, Gli luciferase reporter luminescence; inhibition, % at 5 µM; actives 0.74% (n = 340,000); AID 588413;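 active = inhibition above about 55%, limit read from the data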
Large screens that a line does not name were inactive.

COc1ccc(C(=O)NCCc2c[nH]c3ccccc23)cc1[N+](=O)[O-]	NR3A LBD binder 25.3 (no result: Beta cell apopt)
O=C1N[C@H](Cc2ccccc2)COC(=O)[C@H](Cc2ccc(F)cc2)CC/C=C/C[C@@H]1CC(=O)N(CCO)Cc1ccccc1	none
O=C(N/N=C/c1ccc(-c2ccc(Br)cc2)o1)c1ccc2c(c1)OCO2	NR3A LBD binder 11
O=C(Nc1cccc(C(F)(F)F)c1)C1CC(=O)N(CCc2ccccc2)C1 (stereo unspecified)	none
Cc1ccc(C(NC(=O)C2CCN(Cc3ccc(Cl)c(Cl)c3)CC2)c2ccccn2)cc1 (stereo unspecified)	none (no result: CSC inhib, Mdm2-MdmX inh, NR3A LBD binder, Beta cell apopt, Gli-Sufu antag)
COc1ccc(NC(=O)Nc2ccc(N(C)C)cc2)cc1	NR3A LBD binder 11.8
COC(=O)[C@]1(Cc2ccccc2)N[C@H](CN(C)S(=O)(=O)c2ccc(F)cc2)[C@@H]2C(=O)N(C)C(=O)[C@@H]21	none
Cc1ccc2nc(CSc3nc(C)ccc3C#N)[nH]c2c1	NR3A LBD binder 28.9
CCOC(=O)C1=NN(C(C)=O)C2(CC(=O)N(c3cc(C)cc(C)c3)C2=O)C1 (stereo unspecified)	NR3A LBD binder 13.4
CS(=O)(=O)c1ccc(C(=O)Nc2ccc(-c3nc4ccccc4[nH]3)cc2)cc1	NR3A LBD binder 32.2
CC(C)c1ccc(NC(=O)C2Cc3c(-c4cccc(C(N)=O)c4)ccnc3O2)cc1 (stereo unspecified)	none (no result: CSC inhib, Mdm2-MdmX inh, NR3A LBD binder, Beta cell apopt, Gli-Sufu antag)
CC(=O)Nc1ccc(S(=O)(=O)Nc2nc3ccccc3nc2-n2ccc(=NC(=O)c3ccccc3)cc2)cc1	NR3A LBD binder 25
O=C(Cc1cccc(NC(=O)C2CCCN(C(=O)C3CC3)C2)c1)Nc1cccc(C(=O)N2CCOCC2)c1 (stereo unspecified)	none (no result: CSC inhib, Mdm2-MdmX inh, Beta cell apopt)
CCC(=O)N1CCC1(C)C(=O)Nc1cnc2ccccc2c1 (stereo unspecified)	none (no result: CSC inhib, Mdm2-MdmX inh, NR3A LBD binder, Beta cell apopt, Gli-Sufu antag)
CCOCC(=O)NC1CCc2cc(OC(=O)COCC)c(OC)c(OC)c2-c2ccc(SC)c(=O)cc21 (stereo unspecified)	none (no result: CSC inhib, Mdm2-MdmX inh, Beta cell apopt)
COc1ccc([C@H]2C[C@H](O)C[C@@H](CCn3cc(-c4ccccc4)nn3)O2)cc1	none (no result: CSC inhib, Mdm2-MdmX inh, NR3A LBD binder, Beta cell apopt, Gli-Sufu antag)
O=C(CCc1ccc(O)cc1)c1c(O)cc(O)cc1O	NR3A LBD binder 21.3
Cc1cccc(NC(=O)CCCN2C(=O)C(c3ccccc3)Oc3cccnc32)c1C (stereo unspecified)	none
O=C(CSc1n[nH]c(=O)[nH]c1=O)Nc1ccc(SC(F)F)cc1	none
O=C(OCn1ncc(Br)c(Br)c1=O)c1c(F)cccc1F	Beta cell apopt 112 (no result: MPTP inh, Mdm2-MdmX inh, NR3A LBD binder, Gli-Sufu antag)
CC(C)CNS(=O)(=O)c1ccc(CCC(=O)N2CCN(Cc3ccc4c(c3)OCO4)CC2)cc1	none (no result: CSC inhib)
COc1ccc(-c2c(C)cc3oc(=O)cc(-c4ccccc4)c3c2C)cc1	NR3A LBD binder 15 (no result: CSC inhib, Beta cell apopt)
Cc1cccn2cc(-c3cccc(NC(=O)c4cccs4)c3)nc12	NR3A LBD binder 23.3
O=C(Nc1ccc(Cl)cc1)Nc1cccc(C(=O)O)c1	none
Cc1ccc(OCc2cccc(S(=O)(=O)N(C)C)c2)c([N+](=O)[O-])n1	none
Oc1ccc(C=NN=C2c3ccccc3-c3ccccc32)c(O)c1	NR3A LBD binder 23.1 (no result: CSC inhib, Mdm2-MdmX inh, Beta cell apopt)
Cc1c(C(=O)Nc2ccc3c(c2)OCO3)sc2nc(-c3ccccc3)cn12	NR3A LBD binder 27
O=c1c2ccccc2oc2ccc(-c3ccc4cc[nH]c4c3)cc12	CSC inhib 89, NR3A LBD binder 26
COc1cccc(CCC2C(=O)CCCC2=O)c1	none (no result: CSC inhib, Mdm2-MdmX inh, Beta cell apopt)
CC(C)(C)C(=O)Nc1ccc(C(=O)N/N=C/c2ccccc2OC(=O)c2ccc(Cl)cc2)cc1	NR3A LBD binder 21.4, Beta cell apopt 103.4
CCN(CC)S(=O)(=O)c1ccc(NC(=O)CCNC(=O)c2ccccc2)cc1	none (no result: Mdm2-MdmX inh)
O=C(c1ccc2ccccc2c1)N1CCN(c2ccc([N+](=O)[O-])c(N3CCOCC3)c2)CC1	NR3A LBD binder 17.3
C/C(=N\NC(=O)Cc1cccn1C)c1cccs1	none
O=C(Nn1cnc2ccccc2c1=O)c1c(F)cccc1F	none
CC(=O)N1C=CN(C(C)=O)C(c2cn(C)c3ccccc23)C1c1cn(C)c2ccccc12 (stereo unspecified)	NR3A LBD binder 13.6
CC(C)(O)C#Cc1ccc(CNC[C@H]2O[C@@H](n3cnc(C(N)=O)n3)[C@H](O)[C@@H]2O)s1	NR3A LBD binder 11.3 (no result: CSC inhib, Mdm2-MdmX inh, Beta cell apopt)
COc1ccc(CC(=O)N2CCCc3ccccc32)cc1	none
COc1ccc(-c2cc(C(=O)OCC(=O)Nc3ccc4c(c3)OCO4)c3ccccc3n2)cc1	NR3A LBD binder 15.0
Oc1ccc(/C=N/N2CCCCC2)c(O)c1	NR3A LBD binder 33.4 (no result: Gli-Sufu antag)
CCc1ccc(CCC(=O)Nc2ccc(OC)cc2)o1	NR3A LBD binder 32.5
O=C(N/N=C/c1ccccc1O)c1ccncc1	NR3A LBD binder 21
COc1cc(CCNC(=O)c2cnn3ccccc23)cc(OC)c1OC	NR3A LBD binder 22.2
CCNC(=S)Nc1ccc(-c2nc3ccccc3[nH]2)cc1	NR3A LBD binder 28
N#CC1CC(c2ccccc2)Nc2cc(Cl)ccc2N1 (stereo unspecified)	NR3A LBD binder 13.5
Cc1ccc(C)c(OCC(=O)N(C)CC(=O)Nc2ccc(Cl)c(C(F)(F)F)c2)c1	NR3A LBD binder 12 (no result: CSC inhib)
Cc1ccc(C(=O)OCC(=O)c2c[nH]c3ccccc23)cc1S(=O)(=O)N1CCCCC1	NR3A LBD binder 25
Cn1c(N)c(C(=O)COC(=O)c2cc(-c3ccccc3)nc3ccccc23)c(=O)n(Cc2ccccc2)c1=O	none
CCCCCc1ccc(OCCOCCn2c[n+](C)c3ccccc32)c(CCCCC)c1	Gli-Sufu antag 87 (no result: CSC inhib, Mdm2-MdmX inh, Beta cell apopt)
COc1cc(CNC2CCCc3ccccc32)cc(OC)c1OC (stereo unspecified)	none
Cc1ccc(OC(C)C(=O)Nc2ccc(C)c(S(=O)(=O)Nc3ccc(C)cc3C)c2)cc1 (stereo unspecified)	NR3A LBD binder 11.6
Cc1ccc(NC(=O)CSc2nnc(-c3cccnc3)n2-c2ccc(C)cc2)cc1	none
Cc1ccc2ccc3cccnc3c2n1	Beta cell apopt 86.3 (no result: Mdm2-MdmX inh)
C#CCOCCOCCOCCNc1nc(N2CCN(C(=O)CCCCCCCCCCNC(=O)[C@H](CCCCN)n3cc(CCO)nn3)CC2)nc(N2CCN(C(=O)CCCCCCCCCCNC(=O)[C@H](CCCCN)n3cc(C[C@@H](C)CC)nn3)CC2)n1	CSC inhib 95, NR3A LBD binder 20, Beta cell apopt 83 (no result: MPTP inh)
COc1ccc(-c2cc([C@H]3[C@@H]4C=CCC[C@@]4(C)C(=O)N3Cc3ccccc3)ccc2F)cc1OC	CSC inhib 91
O=c1oc2cc(O[C@@H]3OC[C@@H](O)[C@H](O)[C@H]3O)ccc2c2ccccc12	none (no result: CSC inhib, Beta cell apopt)
CCOc1ccc(C(O)(c2ccccc2)C(CN2CCCC2)c2ccccc2)cc1 (stereo unspecified)	none
Cc1ccccc1-c1ccc(C(=O)Nc2cccc(F)c2)o1	none
O=C(N/N=C/c1cc(Br)ccc1O)c1ccncc1	none
CC(C)(C)[C@@H]1CCC(=O)N(CC[C@H](Sc2ccc(Br)cc2)c2ccccc2)CC1	CSC inhib 108
CC(NC(=O)Oc1cccc2ccccc12)c1ccccc1 (stereo unspecified)	none (no result: CSC inhib, Mdm2-MdmX inh, Beta cell apopt)
COc1cc(/C=N/NC(=O)COc2ccc(Cl)cc2)ccc1OS(=O)(=O)c1ccc(C)cc1	NR3A LBD binder 12 (no result: CSC inhib)
